The values below come from PubChem BioAssay.

Test [1] deals with Cell division control protein 42 homolog (Homo sapiens) (UniProt P60953). The test is described as follows: inhibition of fluorescent GTP binding to constitutively active Cdc42 – biochemical, multiplex bead flow cytometry, Bodipy-FL-GTP, dose response (AID 1333;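 active = fitted half-maximal concentration within the tested dose range, moderate curve steepness, a statistically real signal drop, and little compound fluorescence or tag-binding interference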).
For test [2] the target is unchanged. The experiment in a line: inhibition of fluorescent GTP binding to wildtype Cdc42 – biochemical, multiplex bead flow cytometry, Bodipy-FL-GTP, dose response (AID 1334;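 active = fitted half-maximal concentration within the tested range, moderate curve steepness, significant signal drop, and little compound fluorescence or bead-linkage interference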). The note with it: bead-based flow cytometry, Bodipy-FL-GTP binding to GST-Cdc42; at 100 µM (top of the series). Background: In flow cytometry, cells or beads pass a laser one at a time.
The subject of test [3] is Ras-related protein Rab-7a (dog), GTP binding. The test is described as follows: blockers of fluorescent GTP binding to Rab7 – biochemical, wildtype, multiplex bead flow cytometry, dose response (AID 1336; call rule not given here).
Test [4] concerns the target Ras-related C3 botulinum toxin substrate 1 (Homo sapiens) (UniProt P63000). The test is described as follows: inhibition of wildtype Rac1 nucleotide loading – biochemical, multiplex bead flow cytometry, dose response (AID 1340;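 active = dose curve with midpoint inside tested range, moderate steepness, plateau gap beyond fit error, low compound glow and bead-link interference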). The note with it: GST-Rac1 beads, Bodipy-FL-GTP binding; at 100 µM (top of the series).
For test [5], the target named is GTPase HRas (Homo sapiens) (UniProt P01112). The experiment in a line: blockade of GTP loading onto mutant Ras – biochemical, activated mutant, multiplex bead flow cytometry, dose response (AID 1341).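 Note: GST-tagged constitutively activated Ras mutant immobilized on beads and multiplexed with other GTPases.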
Test [6] is described as follows: hit retest on RPL19A-GFP reporter strain – cell-based, S. cerevisiae, flow cytometry, cherry picks, mother/daughter gates, confirmation (AID 2270;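 active = GFP response below 50% of the DMSO control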). The note with it: 3 h, at 10 µM, stronger effect = lower value, 100 = same GFP as DMSO wells.
A short description of test [7]: yeast TOR pathway reporter LAP4-GFP change – cell-based, cherry picks, flow cytometry, mother/daughter gates, confirmation (AID 2271;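 active = GFP response above 150% of the DMSO control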;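 note: ratio of sample to DMSO plate mean so 100% equals DMSO level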). The note with it: S. cerevisiae LAP4-GFP strain, 3 h, at 10 µM, stronger effect = higher value.
Test [8] in a line: TOR pathway reporter MEP2-GFP, retest of hits – S. cerevisiae, flow cytometry GFP, cherry picks, confirmation (AID 2272;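 active = GFP response above 150% of the DMSO control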;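 note: ratio of well signal to plate DMSO mean so 100% equals DMSO level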). The following applies: S. cerevisiae MEP2-GFP strain, 3 h, at 10 µM, stronger effect = higher value.
Test [9] in a line: yeast AGP1-GFP fluorescence change, single-dose – cell-based, flow cytometry, S. cerevisiae, cherry picks, confirmation (AID 2273;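 active = GFP response above 150% of the DMSO level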;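 note: median GFP channel fluorescence over the whole cell population gate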). The following applies: S. cerevisiae AGP1-GFP strain, 3 h, at 10 µM.
Test [10] is described as follows: TOR pathway CIT2 reporter hit retest – S. cerevisiae, GFP fusion, cherry picks, mother/daughter gates, confirmation (AID 2274;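 active = GFP response above 150% of the DMSO level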). The following applies: S. cerevisiae CIT2-GFP strain, flow cytometry, 3 h, at 10 µM, stronger effect = higher value.
Where [11] appears, read: measured here: daughter cell gate.
Setting [12] is: measured here: mother cell gate.
[13] abbreviates: measured here: daughter cell gate response.
Where [14] appears, read: measured here: mother cell gate response.

For some of these results: Measured potencies and affinities stand elsewhere. Active and inactive are the calls of the source.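 Rule for the calls, unless noted: active = dose-response curve with midpoint inside the tested range, moderate steepness, significant amplitude and little compound fluorescence or bead-attachment interference; inactive = the rest.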

Cell division control protein 42 homolog (Homo sapiens), sequence (P60953 whole entry, looked up): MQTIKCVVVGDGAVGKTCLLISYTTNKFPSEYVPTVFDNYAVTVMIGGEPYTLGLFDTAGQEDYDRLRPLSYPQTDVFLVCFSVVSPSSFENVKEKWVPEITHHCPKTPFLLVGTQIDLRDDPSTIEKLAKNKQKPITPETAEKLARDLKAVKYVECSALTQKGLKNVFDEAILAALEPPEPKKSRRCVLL

Regarding `CC(Oc1ccc(-c2ccccc2)cc1)C(=O)O` (stereo unspecified), the molecule was classed as inactive in test [1], in [3] and in test [5]. Besides, the fluorescence, percent of control (lower = inhibition) in [2] was found to be 126%. This molecule also displayed a GTP binding signal, raw median fluorescence (lower = inhibition) (MCF (arbitrary fluorescence units)) in [4] of 213.

As to `Cc1ccc(-n2c(O)c(/C=N/c3ncc(Br)cc3Br)c(=O)[nH]c2=O)cc1`, the result in [1], in test [3] and in test [5] was inactive. Also, in test [2], the fluorescence, percent of control (lower = inhibition) was 49.1%. Moreover, the GTP binding signal, raw median fluorescence (lower = inhibition) (MCF (arbitrary fluorescence units)) in test [4] was determined as 59.9.

As to `Cc1cc(C)cc(N2C(=O)NC(=O)/C(=C\C=C\c3ccco3)C2=O)c1`, the molecule was classed as inactive in test [1], in test [3] and in test [5]. The fluorescence, percent of control (lower = inhibition) in test [2] was 32.8%. Further, in [4], the GTP binding signal, raw median fluorescence (lower = inhibition) (MCF (arbitrary fluorescence units)) was found to be 206.

Regarding `CCn1nc(/C=C/c2ccccc2)nc2c(=O)n(C)c(=O)nc1-2`, the outcome in test [3] and in test [5] was inactive. In test [4], this molecule showed a GTP binding signal, raw median fluorescence (lower = inhibition) (MCF (arbitrary fluorescence units)) of 195.

Consider `O=C(O)c1cn(Cc2ccc(Br)cc2)c2ccccc12`, for which the outcome in test [1], in test [3] and in test [5] was inactive. Besides, the fluorescence, percent of control (lower = inhibition) in test [2] is 91.7%. The molecule further showed a GTP binding signal, raw median fluorescence (lower = inhibition) (MCF (arbitrary fluorescence units)) in test [4] of 74.

In the case of `CN1C(=O)N(C)C(=O)C2(Cc3c(ccc4ccccc34)N(C)C2)C1=O`, the molecule was classed as inactive in [1], in [3] and in [5]. Besides, the fluorescence, percent of control (lower = inhibition) in test [2] stood at 34.8%. The molecule also had a GTP binding signal, raw median fluorescence (lower = inhibition) (MCF (arbitrary fluorescence units)) in test [4] of 230.

As to `O=C(O)c1cn(Cc2ccccc2F)c2ccccc12`, the result in [1], in test [3] and in test [5] was inactive. Besides, in test [2], the fluorescence, percent of control (lower = inhibition) amounted to 93%. Further, in test [4], the GTP binding signal, raw median fluorescence (lower = inhibition) (MCF (arbitrary fluorescence units)) is 68.4.

With `O=C1NC(=S)N(Cc2ccco2)C(=O)/C1=C\c1cccs1`, the result in test [1], in test [3] and in test [5] was inactive. Also, the fluorescence, percent of control (lower = inhibition) in [2] was determined as 54.7%. Also, in test [4], the GTP binding signal, raw median fluorescence (lower = inhibition) (MCF (arbitrary fluorescence units)) was found to be 167.

Take `CCOCCCn1c(N)c(C(=O)Nc2sc3c(c2C(=O)OC)CCCC3)c2nc3ccccc3nc21`: the molecule was called inactive in test [1], in test [3] and in test [5]. Also, the fluorescence, percent of control (lower = inhibition) in test [2] was 64.4%. The GTP binding signal, raw median fluorescence (lower = inhibition) (MCF (arbitrary fluorescence units)) in test [4] was 127.

As to `CCCCN1C(=O)/C(=C\c2ccco2)C(=O)N(CCc2ccccc2)C1=O`, the molecule was called inactive in test [1], in [3] and in test [5]. Further, the fluorescence, percent of control (lower = inhibition) in test [2] is 77.8%. Besides, the GTP binding signal, raw median fluorescence (lower = inhibition) (MCF (arbitrary fluorescence units)) in test [4] turned out to be 129.

Consider `O=C(O)c1cn(Cc2ccccc2Cl)c2ccccc12`, for which the molecule was classed as inactive in test [1], in [3] and in test [5]. The fluorescence, percent of control (lower = inhibition) in test [2] turned out to be 64.9%. The GTP binding signal, raw median fluorescence (lower = inhibition) (MCF (arbitrary fluorescence units)) in [4] turned out to be 34.1.

With `O=C(O)c1cn(Cc2ccc(Cl)cc2)c2ccccc12`, the call in [1], in test [3] and in [5] was inactive. Besides, the fluorescence, percent of control (lower = inhibition) in test [2] was 76.5%. The GTP binding signal, raw median fluorescence (lower = inhibition) (MCF (arbitrary fluorescence units)) in test [4] was found to be 77.6.

Consider `Cc1nn(Cc2ccccc2)c(Cl)c1C(=O)O`, for which the fluorescence, percent of control (lower = inhibition) in [2] was found to be 45.4%. The molecule further showed a GTP binding signal, raw median fluorescence (lower = inhibition) (MCF (arbitrary fluorescence units)) in test [4] of 270. In addition, in test [5], the call was inactive.

As to `Cc1sc(-n2c(C)cc(C=C3C(=O)NC(=O)NC3=O)c2C)c(C#N)c1C`, the call in test [1] and in test [5] was inactive. Further, the fluorescence, percent of control (lower = inhibition) in test [2] came to 27.5%. In addition, in [4], the GTP binding signal, raw median fluorescence (lower = inhibition) (MCF (arbitrary fluorescence units)) was 199.

As for `CC[C@@H]1C(=O)OC[C@@H]1Cc1cncn1C`, the GFP response vs DMSO in test [6] was 99.5% (inactive); in [6] (setting [11]), 98.3%; in test [6] (setting [12]) it was 100%; in [8], 104% (inactive). For the same molecule, the GFP response relative to DMSO in [7] is 102% (inactive); in test [7] (setting [13]), 101%; in test [7] (setting [14]), 102%. The GFP response, % of DMSO in [9] is 103% (inactive); in test [10], 99.3% (inactive); in test [10] (setting [11]), 98.3%; in test [10] (setting [12]) it was 100%.

For `CC1(C)CC(n2[nH]c(=O)c3c2NC(=O)CSC3c2ccccc2)CCO1` (stereo unspecified), the molecule was classed as inactive in test [1], in test [3] and in test [5]. In [2], the fluorescence, percent of control (lower = inhibition) was found to be 35.5%. This molecule gave a GTP binding signal, raw median fluorescence (lower = inhibition) (MCF (arbitrary fluorescence units)) in [4] of 266.

On to `COc1ccc(-c2cc(=NCCCCCC(=O)O)c3cc(C)ccc3o2)cc1`, for which the call in [1], in [3] and in test [5] was inactive. Moreover, the fluorescence, percent of control (lower = inhibition) in test [2] came out at 34.9%. Moreover, the GTP binding signal, raw median fluorescence (lower = inhibition) (MCF (arbitrary fluorescence units)) in test [4] came to 132.

For `O=C(O)c1cn(Cc2ccc(F)cc2)c2ccccc12`, the call in test [1], in test [3] and in test [5] was inactive. For the same molecule, in test [2], the fluorescence, percent of control (lower = inhibition) came to 106%. Moreover, the GTP binding signal, raw median fluorescence (lower = inhibition) (MCF (arbitrary fluorescence units)) in test [4] was 91.8.

On to `Cc1nc2c(=O)n(C)c(=O)nc-2n(C)n1`, for which the outcome in [3] and in test [5] was inactive. In test [4], this molecule returned a GTP binding signal, raw median fluorescence (lower = inhibition) (MCF (arbitrary fluorescence units)) of 251.

Turning to `CCOc1ccc(C2SCC(=O)Nc3c2c(C)nn3C2CCOC(C)(C)C2)cc1` (stereo unspecified), the molecule was classed as inactive in test [1], in test [3] and in test [5]. The fluorescence, percent of control (lower = inhibition) in test [2] was 96.5%. The molecule also showed a GTP binding signal, raw median fluorescence (lower = inhibition) (MCF (arbitrary fluorescence units)) in test [4] of 195.

For `C[C@H](O)[C@H]1CC[C@H]2[C@@H]3CCC4=CC(=O)CC[C@]4(C)[C@H]3CC[C@]12C`, the GFP response vs DMSO in [6] was 97.8% (inactive); in test [6] (setting [11]) it was 93%; in [6] (setting [12]), 99.6%; in [8] it was 95.7% (inactive). The values for the GFP response relative to DMSO in test [7], in [7] (setting [13]) and in test [7] (setting [14]) were 117% (inactive), 117% and 120%, respectively. For the same molecule, the GFP response, % of DMSO is 93.7% (inactive) in [9], 96.5% (inactive) in test [10], 89.9% in [10] (setting [11]) and 98.7% in test [10] (setting [12]).

As to `C[C@]12CCC(=O)C=C1CC[C@@H]1[C@@H]2CC[C@]2(C)C(=O)CC[C@@H]12`, the GFP response vs DMSO in [6] is 96.8% (inactive); in test [6] (setting [11]), 95.1%; in test [6] (setting [12]), 97.7%; in [8], 94.1% (inactive). The figures for the GFP response relative to DMSO in [7], in test [7] (setting [13]) and in test [7] (setting [14]) were 102% (inactive), 102% and 101%, respectively. In addition, the GFP response, % of DMSO is 91.2% (inactive) in test [9], 98.3% (inactive) in [10], 97.2% in test [10] (setting [11]) and 99.7% in test [10] (setting [12]).
